A short description of assay [1]: Cell Viability - HepG2 (AID 433; calls by dose curve;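 further: potency means the concentration at half of the fitted maximal effect; cells exposed to compound for 40 hours; potency for ATP loss meaning cytotoxicity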). The conditions noted are these: qHTS. The method, boiled down:
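HepG2 hepatocellular carcinoma cells (1500/well) were treated with compounds for 40 h at 37 °C in complete medium; intracellular ATP was read by CellTiter-Glo luminescence. Data were normalized to DMSO and 100 uM tamoxifen, and AC50 came from Hill fits.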
A general note: qHTS replaces the single test concentration by a dilution series.

The nature of assay [2]: Cell Viability - SH-SY5Y (AID 544).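 Further: cells exposed to compound for 40 hours; nearly all actives have a fitted effect of over 55% in size.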 Further: potency means the concentration at half of the fitted maximal effect. The conditions noted are these: SH-SY5Y neuroblastoma cell viability; viability change, negative = cytotoxic: at 92.2 µM (top of the series). The method, boiled down:
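Luminescent ATP read-out (CellTiter-Glo) measures loss of viable SH-SY5Y neuroblastoma cells after 40 hr compound exposure at 37 °C. AC50 values derive from standard Hill modelling of qHTS concentration-response data.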

The nature of assay [3]: Cell Viability - Mesenchymal (AID 546).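 Further: cells exposed to compound for 40 hours before reading.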 The conditions noted are these: mesenchymal cells viability, qHTS; series mostly up to 91.7 µM. The method, boiled down:
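Normal human renal glomerulus-derived kidney mesenchymal cells, 1000 per well in complete medium, were treated with compounds for 40 hr at 37 °C. Viability was read as intracellular ATP by CellTiter-Glo luminescence; AC50 values came from Hill-equation fits of qHTS concentration-response data.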

The nature of assay [4]: Cellular Toxicity (caspase-3) HepG2 (AID 654).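 Further: cells exposed to compound for 16 hours before reading; 0% = DMSO alone and 100% = caspase signal from 100 µM tamoxifen.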 The conditions noted are these: HepG2 caspase-3 activation, luminescence, 0% = DMSO only, 100% = tamoxifen; series mostly up to 92.2 µM. The method, boiled down:
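Cells plated 5 hr at 37 °C, compound added, incubated 16 hr at 37 °C. Caspase-Glo 3/7 reagent followed, 20 min at room temperature, then luminescence read. Activation scored as signal increase; AC50 from Hill fit.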

Assay [5] is described as follows: Cellular Toxicity (caspase-3) HUV-EC-C (AID 656). The conditions noted are these: HUV-EC-C cells, caspase-3 activation (apoptosis), vehicle = 0, 100 µM tamoxifen = 100%; series mostly up to 92.2 µM. The method in brief: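 HUV-EC-C endothelial cells, 1000/well, were pre-incubated 5 hr at 37°C, then exposed to compounds for 16 hr at 37°C. Caspase-Glo 3/7 luminescence was read after 20 min at room temperature. AC50 came from Hill fits, normalized to DMSO and 100 uM tamoxifen.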

Assay [6] can be described thus: Cellular Toxicity (caspase-3) Mesangial (AID 660).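 Further: combined caspase 3 and 7 activity read by Caspase-Glo luminescence; cells exposed to compound for 16 h before the caspase read.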 The conditions noted are these: mesangial cells, normalized: DMSO 0%, 100 µM tamoxifen 100%; series mostly up to 91.7 µM. The method, boiled down:
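Mesangial cells, 1000/well, 5 h settle at 37 °C; compound 16 h, 37 °C; Caspase-Glo 3/7 reagent 20 min RT; luminescence. Norm.: DMSO = 0%, tamoxifen 100 uM = 100%. AC50, Hill fit.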

Assay [7] can be described thus: Cellular Toxicity (caspase-3) SK-N-SH (AID 661).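 Further: 0% = DMSO basal and 100% = 10 µM staurosporine.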 The conditions noted are these: SK-N-SH caspase-3 activation, qHTS; series mostly up to 91.7 µM. The method in brief: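 Human neuroblastoma SK-N-SH, 1500 cells/well, 5 hr pre-incubation, then compound 16 hr, 37 °C. Caspase-Glo 3/7 reagent, 1 hr RT, luminescence. Norm. to DMSO/10 uM staurosporine; Hill-fit AC50.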
Assay [8] in a line: Cell Viability - LYMP2-023 (AID 975).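 Further: cellular ATP measured by luciferase luminescence as viability proxy; cells exposed to compound for 24 hours at 37 °C; plate controls were DMSO only for no effect and 92 µM tetraoctylammonium bromide control for full effect; nearly all actives have a fitted effect of over 55% in size.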 The conditions noted are these: LYMP2-023 lymphoblastoid cell viability; series mostly up to 92.2 µM. The method in brief: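 2500 cells/well, 5 hr 37 C; cpd 24 hr 37 C; CellTiter-Glo, 30 min RT; luminescence. qHTS conc-response, Hill fit -> AC50. Pos ctrl tetraoctylammonium bromide.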
The nature of assay [9]: Cell Viability - LYMP2-014 (AID 983).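 Further: cells exposed to compound for 24 h at 37 °C; plate controls were DMSO only for no effect and 92 µM tetraoctylammonium bromide for full effect; nearly all actives have a fitted effect of over 50% in size.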 The conditions noted are these: LYMP2-014 lymphoblastoid cells, viability qHTS; series mostly up to 92.2 µM. The method, boiled down: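 Luminescent ATP signal (CellTiter-Glo, 30 min at room temperature) serves as the viability read-out after 24 hr compound exposure at 37 C. Cells were seeded at 2500 per well and settled 5 hr beforehand.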

Assay [10] in a line: Cell Viability - LYMP2-026 (AID 989).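 Further: cells exposed to compound for 24 h at 37 °C; on the % scale 0 is the no-effect control and ±100 the full control effect; nearly all actives have a fitted effect of over 50% in size.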 Conditions: LYMP2-026 lymphoblastoid cell viability, qHTS; series mostly up to 92.2 µM. The method, boiled down:
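Luminescent ATP signal (CellTiter-Glo, 30 min room temperature) measures viable lymphoblastoid cells after 24 hr compound treatment at 37 C. Decreased ATP reflects acute toxicity; AC50 values come from Hill-equation modeling.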

Assay [11] concerns the target Peroxisome proliferator-activated receptor delta (Homo sapiens) (UniProt Q03181). Description: qHTS assay for small molecule agonists of peroxisome proliferator-activated receptor delta signaling (AID 588534; calls by dose curve;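 further: 0% = DMSO basal wells and 100% = positive control agonist at 10 µM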). The conditions noted are these: HEK293T PPARdelta-UAS-bla, beta-lactamase ratio, 18 h; series mostly up to 76.7 µM. The method in brief:
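Fluorescence from CCF4 substrate cleavage by beta-lactamase reporter, read 2 hrs at RT, measured agonist activity. Compounds were tested with 18 hrs exposure at 37 C. Concentration-response data fitted to Hill equation.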

In assay [12] the target is Vitamin D3 receptor (Homo sapiens) (UniProt P11473). Put plainly: qHTS assay for small molecule antagonists of vitamin D receptor signaling (AID 588541; calls by dose curve;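 further: receptor activated by calcitriol during compound treatment; on the % scale 0 is the no-effect control and ±100 the full control effect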). The conditions noted are these: HEK293T VDR-UAS-bla, beta-lactamase ratio, antagonist mode; series mostly up to 76.7 µM. The method, boiled down: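 VDR-UAS-bla HEK293T cells (2000/well, 2% charcoal-stripped FBS) were treated with titrated compounds plus 1-alpha,25-dihydroxyvitamin D3 (50 nM or 3 nM final) for 16 h at 37 C. CCF4 beta-lactamase fluorescence was read; Hill fits gave IC50.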
Vitamin D3 receptor (Homo sapiens), sequence (P11473 whole entry, looked up): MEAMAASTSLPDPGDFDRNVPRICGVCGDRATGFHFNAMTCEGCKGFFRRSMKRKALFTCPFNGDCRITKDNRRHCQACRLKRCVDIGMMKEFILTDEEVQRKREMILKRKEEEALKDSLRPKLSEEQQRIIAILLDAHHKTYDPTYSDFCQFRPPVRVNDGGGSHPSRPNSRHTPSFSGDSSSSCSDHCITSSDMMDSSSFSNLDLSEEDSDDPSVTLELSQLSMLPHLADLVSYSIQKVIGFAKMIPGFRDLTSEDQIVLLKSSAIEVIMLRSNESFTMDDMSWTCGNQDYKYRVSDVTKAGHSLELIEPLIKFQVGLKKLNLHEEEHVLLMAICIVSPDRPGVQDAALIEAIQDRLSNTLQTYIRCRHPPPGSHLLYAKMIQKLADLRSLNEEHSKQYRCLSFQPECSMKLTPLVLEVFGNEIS

Assay [13] shares this target. Put plainly: qHTS assay for small molecule agonists of vitamin D receptor signaling (AID 588543; calls by dose curve;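 further: 0% = DMSO basal and 100% = reference agonist control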). The conditions noted are these: HEK293T VDR-UAS-bla, beta-lactamase ratio, 16 h; series mostly up to 76.8 µM. The method, boiled down:
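GeneBLAzer VDR-UAS-bla HEK293T cells in 2% charcoal-stripped FBS medium were dosed with compound titrations for 16 h at 37 °C; CCF4 β-lactamase readout (405 nm ex, 460/530 nm em). EC50 and efficacy from Hill fits, normalized to 50 nM calcitriol (100%) and DMSO (0%).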

Assay [14] is described as follows: qHTS assay for small molecule activators of the p53 signaling pathway (AID 651743; active means well fitted activation curve with a large enough effect in the signal ratio, not every such curve was filed as active; the % refers to the signal ratio; further: % of control where 0% means no effect). The conditions noted are these: HCT-116 p53RE-bla, beta-lactamase FRET ratio, 16 h; activation: active compounds read high. The method in brief:
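Cell-based beta-lactamase reporter (p53 response elements, HCT-116 background). After a 5-hour preincubation, cells received compound for 16 hours at 37 C; substrate development ran 2 hours at room temperature.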

Assay [15] can be described thus: qHTS assay for small molecule disruptors of the mitochondrial membrane potential - 1 hr assay (AID 651754; calls by dose curve; further: nearly all actives have a fitted effect of over 35% in size; further: potency means the concentration at half of the fitted maximal effect). Conditions: series mostly up to 92.2 µM. The method in brief:
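HepG2, 2,000 cells/well, overnight attachment; cpd or DMSO 1 hr, 37C/5% CO2; Mito-MPS dye 30 min, 37C; fluorescence monomer (490/535) and aggregate (540/590).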

The target of assay [16] is Nuclear receptor ROR-gamma (Homo sapiens) (UniProt P51449). Description: qHTS assay for small molecule antagonists of the retinoid-related orphan receptor gamma (ROR-gamma) signaling pathway (AID 651802). Further: nearly all actives have a fitted effect of over 60% in size. Further: potency means the concentration at half of the fitted maximal effect. The conditions noted are these: ROR-gamma antagonist cell reporter assay; series mostly up to 92.2 µM. The method, boiled down:
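CHO, TET-inducible ROR + RORE-LUC reporter, 1536-well qHTS. Compound pinned, doxycycline added, 16hr 37C/5% CO2. ONE-Glo, 30 min RT, luminescence; signal drop scored as antagonism.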

Assay [17] is described as follows: qHTS assay for small molecule agonists of the antioxidant response element (ARE) signaling pathway measured by Nrf2-dependant transcriptional activity - cell viability counter screen (AID 720653; active means well fitted curve in the direction sought with a large enough effect in the repeat runs; an effect the other way counts as inactive or inconclusive; further: on the % scale 0 is the no-effect control and ±100 the full control effect). The conditions noted are these: ARE-bla HepG2 viability, CellTiter-Glo ATP luminescence, 16 h; active compounds read low. The method in brief: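 ARE-bla HepG2 cells (2,000/well) rested 5 hrs at 37C/5% CO2, then exposed to compounds in DMSO for 16 hrs. Viability was read in the same wells as intracellular ATP by luminescence, 30 min at room temperature after reagent addition.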

Assay [18] in a line: Cellular Toxicity (caspase-3) Hek293 (AID 664).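 Further: cells exposed to compound for 16 h at 37 °C before readout.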 The conditions noted are these: HEK293 caspase-3 activation, DMSO = 0%, 100 µM tamoxifen = 100%; at 92.2 µM (top of the series). The method in brief: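 Cells plated, 5 hr at 37 °C; compounds added; 16 hr at 37 °C; Caspase-Glo 3/7 reagent, 20 min RT; luminescence read. Activation expressed relative to DMSO and 100 uM tamoxifen, AC50 by Hill model.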

Assay [19] can be described thus: Cellular Toxicity (caspase-3) NIH 3T3 (AID 666).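 Further: caspase signal read after 16 h compound exposure; 0% = DMSO basal and 100% = 100 µM tamoxifen stimulation.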 Conditions: NIH 3T3 caspase-3 activation, apoptosis/toxicity; series mostly up to 92.2 µM. The method in brief: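 Luminescence from aminoluciferin released by caspase-3/7 cleavage of a peptide substrate served as read-out. Mouse fibroblast NIH 3T3 cells were exposed to compounds over a concentration range for 16 hours, and AC50 values came from standard Hill modelling.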

Assay [20] has as its target Voltage-gated inwardly rectifying potassium channel KCNH2 (Homo sapiens) (UniProt Q12809). Put plainly: qHTS Assay for Small Molecule Inhibitors of the Human hERG Channel Activity (AID 588834).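 Further: top concentration of the series differs between compounds; on the % scale 0 is the no-effect control and ±100 the full control effect; lower thallium flux fluorescence means stronger hERG block; nearly all actives have a fitted effect of over 50% in size.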 Conditions: U2OS BacMam hERG, FluxOR thallium flux fluorescence; series mostly up to 92.2 µM. The method, boiled down:
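U2OS cells transduced with hERG via BacMam (MOI ~100), plated 2000/well, loaded with FluxOR thallium dye, compound ~10 min, then stimulation buffer; fluorescence decrease read kinetically; AC50 from Hill fits.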

Several values for one entry are separate records, joined by “and”; a condition that tells them apart may be missing. Equal values may be shown once. Values without a mark were called inactive. Results filed as inconclusive are left out. Activity calls are given as the source filed them. Unless noted, the call rests on the fitted dose curve; in most records, active means well fitted curve in the direction sought with a large enough effect; inconclusive means small, poorly fitted or top-dose-only effect, or another doubt; inactive means no such curve, though single readings can be large; an effect the other way counts as inactive or inconclusive.

Peroxisome proliferator-activated receptor delta (Homo sapiens), sequence (Q03181 whole entry, looked up): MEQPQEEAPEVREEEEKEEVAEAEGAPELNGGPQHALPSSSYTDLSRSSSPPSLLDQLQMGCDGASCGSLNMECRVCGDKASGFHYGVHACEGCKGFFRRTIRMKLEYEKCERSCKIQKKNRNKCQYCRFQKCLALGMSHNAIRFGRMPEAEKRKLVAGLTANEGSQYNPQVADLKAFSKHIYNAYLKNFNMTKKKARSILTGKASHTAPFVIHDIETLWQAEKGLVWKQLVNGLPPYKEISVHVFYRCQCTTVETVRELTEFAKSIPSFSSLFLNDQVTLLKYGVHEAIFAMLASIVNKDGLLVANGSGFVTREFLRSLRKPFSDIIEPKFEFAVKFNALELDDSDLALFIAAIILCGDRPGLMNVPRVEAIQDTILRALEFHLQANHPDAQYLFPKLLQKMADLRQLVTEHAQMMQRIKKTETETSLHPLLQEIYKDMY
Nuclear receptor ROR-gamma (Homo sapiens), sequence (P51449 whole entry, looked up): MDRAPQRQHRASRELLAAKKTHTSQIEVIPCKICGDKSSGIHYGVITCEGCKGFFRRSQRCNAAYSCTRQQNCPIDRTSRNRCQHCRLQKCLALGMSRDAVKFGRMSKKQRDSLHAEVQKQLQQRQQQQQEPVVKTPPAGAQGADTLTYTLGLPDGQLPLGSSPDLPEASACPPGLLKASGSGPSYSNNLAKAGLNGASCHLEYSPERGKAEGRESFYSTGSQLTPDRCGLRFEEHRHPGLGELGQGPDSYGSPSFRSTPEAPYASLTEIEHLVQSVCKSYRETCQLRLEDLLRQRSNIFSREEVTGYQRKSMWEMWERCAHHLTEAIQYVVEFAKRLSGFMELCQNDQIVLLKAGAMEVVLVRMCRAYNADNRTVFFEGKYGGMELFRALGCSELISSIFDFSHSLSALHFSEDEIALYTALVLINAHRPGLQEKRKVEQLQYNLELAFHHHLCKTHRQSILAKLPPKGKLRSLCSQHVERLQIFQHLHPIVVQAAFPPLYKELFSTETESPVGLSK
Voltage-gated inwardly rectifying potassium channel KCNH2 (Homo sapiens), sequence (Q12809 whole entry, looked up): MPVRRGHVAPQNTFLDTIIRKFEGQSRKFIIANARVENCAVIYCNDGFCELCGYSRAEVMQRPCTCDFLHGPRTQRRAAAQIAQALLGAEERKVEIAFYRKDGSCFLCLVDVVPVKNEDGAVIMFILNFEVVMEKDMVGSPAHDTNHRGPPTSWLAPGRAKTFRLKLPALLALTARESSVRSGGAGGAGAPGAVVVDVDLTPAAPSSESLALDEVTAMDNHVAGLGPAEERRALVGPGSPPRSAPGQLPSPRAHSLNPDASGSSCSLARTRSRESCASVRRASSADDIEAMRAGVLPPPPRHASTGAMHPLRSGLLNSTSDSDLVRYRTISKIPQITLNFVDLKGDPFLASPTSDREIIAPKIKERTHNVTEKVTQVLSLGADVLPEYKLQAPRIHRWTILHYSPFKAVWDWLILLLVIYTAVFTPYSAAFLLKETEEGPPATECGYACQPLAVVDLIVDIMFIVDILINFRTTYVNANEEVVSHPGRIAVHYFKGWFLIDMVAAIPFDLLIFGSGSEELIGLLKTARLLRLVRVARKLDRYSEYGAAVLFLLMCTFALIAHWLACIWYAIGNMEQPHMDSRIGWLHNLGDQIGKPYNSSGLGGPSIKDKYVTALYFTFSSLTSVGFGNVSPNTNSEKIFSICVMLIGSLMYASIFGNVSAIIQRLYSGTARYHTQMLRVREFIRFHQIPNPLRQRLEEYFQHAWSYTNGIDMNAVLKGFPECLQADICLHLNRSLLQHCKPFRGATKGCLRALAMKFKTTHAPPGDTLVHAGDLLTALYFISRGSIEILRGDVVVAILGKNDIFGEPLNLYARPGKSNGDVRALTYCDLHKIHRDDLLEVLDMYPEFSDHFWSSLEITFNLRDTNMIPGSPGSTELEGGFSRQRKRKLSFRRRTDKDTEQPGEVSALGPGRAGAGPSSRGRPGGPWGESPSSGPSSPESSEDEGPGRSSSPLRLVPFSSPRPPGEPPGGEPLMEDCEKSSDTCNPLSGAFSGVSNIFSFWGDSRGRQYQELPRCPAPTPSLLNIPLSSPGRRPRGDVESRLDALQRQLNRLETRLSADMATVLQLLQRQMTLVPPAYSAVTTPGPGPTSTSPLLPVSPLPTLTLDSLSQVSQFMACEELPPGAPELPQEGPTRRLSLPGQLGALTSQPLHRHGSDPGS

As to `C(CCOCC1CO1)COCC1CO1` (configuration not stated), the figures for the Potency in assay [1] and in assay [2] were > 92 µM and 31.6 µM (active), respectively. Further, the Potency result in assay [3], in assay [7], in [8], in assay [9], in assay [10] and in assay [15] was “inactive” in each case. Moreover, in [16], the Potency entry was “inactive”. The outcome in assay [4], in [5], in assay [6], in assay [11], in assay [12] and in assay [13] was inactive. Also, the activation in [14] is 15.9%. Besides, the max response in assay [17] was 15.2%.

Take `CSSC`: the Potency result in [2], in assay [3], in assay [19], in assay [8], in assay [9] and in assay [10] was “inactive” in each case. Further, the Potency entry in [16] was “inactive”. Besides, the compound was called inactive in assay [4], in [5], in assay [6], in [11], in assay [12] and in assay [13]. Further, the caspase-3 activation in assay [18] is -3.42%. Also, in [14], the activation was -1.71%. For the same compound, in [17], the max response was 1.42%.

Turning to `ClC(Cl)Br`, in assay [1], the Potency was > 92 µM. Further, the Potency entry in assay [2], in assay [3], in assay [7], in [19], in [8] and in assay [10] was “inactive” in each case. Also, the Potency result in [20], in assay [15] and in assay [16] was “inactive” in each case. The compound was called inactive in [4], in [5], in assay [11], in assay [12] and in assay [13]. The caspase-3 activation in [18] was -0.335%. In addition, the max response in assay [17] was 9.16%.

Take `O=C(O)C(Br)Br`: the Potency in assay [1] is > 92 µM. Also, the Potency entry in assay [3], in [7], in assay [19], in [8], in assay [9] and in assay [10] was “inactive” each time. The Potency result in assay [20], in assay [15] and in assay [16] was “inactive” in each case. For the same compound, the outcome in assay [4], in assay [5], in assay [6] and in assay [12] was inactive. Further, in assay [18], the caspase-3 activation was -1.18%. Also, the activation in assay [14] was 6.12%. Besides, the max response in assay [17] was -17.6%.

For `CCOP(=O)(OCC)OCC`, the Potency in [1] was > 92 µM. Further, the Potency result in [2], in assay [7], in [19], in assay [8], in assay [9] and in assay [10] was “inactive” each time. For the same compound, the Potency entry in assay [20], in assay [15] and in assay [16] was “inactive” throughout. The outcome in assay [4], in assay [5], in [6], in assay [11], in assay [12] and in [13] was inactive. In addition, the caspase-3 activation in assay [18] was 0.845%. Further, the activation in [14] is 2.61% and -1.3%. Besides, in assay [17], the max response is -1.09% and -8.89%.

Regarding `O=[N+]([O-])c1ccccc1CCl`, the values for the Potency in assay [1] and in assay [16] were > 92 µM and 42.2 µM (active), respectively. For the same compound, the Potency result in [2], in assay [3], in assay [7], in assay [19], in assay [8] and in assay [9] was “inactive” in each case. In addition, the Potency entry in assay [20] and in [15] was “inactive” each time. Besides, the compound was called inactive in assay [4], in assay [5], in assay [6], in assay [11], in assay [12] and in assay [13]. In addition, the caspase-3 activation in assay [18] is 0.434%. Moreover, the activation in assay [14] is -1.05%. Besides, in [17], the max response is -9.56%.

Consider `Cc1cc(C)cc(OP(=O)(Oc2cc(C)cc(C)c2)Oc2cc(C)cc(C)c2)c1`, for which the Potency was > 92 µM in [1], 11.9 µM (active) in [15] and 26.6 µM (active) in assay [16]. The Potency entry in [2], in assay [3], in assay [7], in assay [8], in assay [9] and in assay [10] was “inactive” in each case. Also, the compound was classed as inactive in assay [4], in [5], in assay [6], in assay [12] and in [13]. For the same compound, the caspase-3 activation in assay [18] is 1.43%. Also, the activation in assay [14] is -0.0195%. In addition, in assay [17], the max response was -9.8%.
